Data published in the supplement of paper PMC11732987, “Enantioselective OTUD7B fragment discovery through chemoproteomics screening and high-throughput optimisation” (Communications Chemistry, 2025).

Assays:
Assay in all cases: log2 ratio of Biotin-Ahx-Ub-VS probe labelling (fragment/DMSO); higher = less target engagement (more negative = stronger competition), active = hit call of the paper (q ≤ 0.05, log2 ratio ≤ -1)
Details in all cases: compound concentration: 200 uM; treatment time: 3 h
USP34 = USP34 (UniProt Q70CQ2)
Chain of USP34 (Q70CQ2 whole entry, the tested form may be a part): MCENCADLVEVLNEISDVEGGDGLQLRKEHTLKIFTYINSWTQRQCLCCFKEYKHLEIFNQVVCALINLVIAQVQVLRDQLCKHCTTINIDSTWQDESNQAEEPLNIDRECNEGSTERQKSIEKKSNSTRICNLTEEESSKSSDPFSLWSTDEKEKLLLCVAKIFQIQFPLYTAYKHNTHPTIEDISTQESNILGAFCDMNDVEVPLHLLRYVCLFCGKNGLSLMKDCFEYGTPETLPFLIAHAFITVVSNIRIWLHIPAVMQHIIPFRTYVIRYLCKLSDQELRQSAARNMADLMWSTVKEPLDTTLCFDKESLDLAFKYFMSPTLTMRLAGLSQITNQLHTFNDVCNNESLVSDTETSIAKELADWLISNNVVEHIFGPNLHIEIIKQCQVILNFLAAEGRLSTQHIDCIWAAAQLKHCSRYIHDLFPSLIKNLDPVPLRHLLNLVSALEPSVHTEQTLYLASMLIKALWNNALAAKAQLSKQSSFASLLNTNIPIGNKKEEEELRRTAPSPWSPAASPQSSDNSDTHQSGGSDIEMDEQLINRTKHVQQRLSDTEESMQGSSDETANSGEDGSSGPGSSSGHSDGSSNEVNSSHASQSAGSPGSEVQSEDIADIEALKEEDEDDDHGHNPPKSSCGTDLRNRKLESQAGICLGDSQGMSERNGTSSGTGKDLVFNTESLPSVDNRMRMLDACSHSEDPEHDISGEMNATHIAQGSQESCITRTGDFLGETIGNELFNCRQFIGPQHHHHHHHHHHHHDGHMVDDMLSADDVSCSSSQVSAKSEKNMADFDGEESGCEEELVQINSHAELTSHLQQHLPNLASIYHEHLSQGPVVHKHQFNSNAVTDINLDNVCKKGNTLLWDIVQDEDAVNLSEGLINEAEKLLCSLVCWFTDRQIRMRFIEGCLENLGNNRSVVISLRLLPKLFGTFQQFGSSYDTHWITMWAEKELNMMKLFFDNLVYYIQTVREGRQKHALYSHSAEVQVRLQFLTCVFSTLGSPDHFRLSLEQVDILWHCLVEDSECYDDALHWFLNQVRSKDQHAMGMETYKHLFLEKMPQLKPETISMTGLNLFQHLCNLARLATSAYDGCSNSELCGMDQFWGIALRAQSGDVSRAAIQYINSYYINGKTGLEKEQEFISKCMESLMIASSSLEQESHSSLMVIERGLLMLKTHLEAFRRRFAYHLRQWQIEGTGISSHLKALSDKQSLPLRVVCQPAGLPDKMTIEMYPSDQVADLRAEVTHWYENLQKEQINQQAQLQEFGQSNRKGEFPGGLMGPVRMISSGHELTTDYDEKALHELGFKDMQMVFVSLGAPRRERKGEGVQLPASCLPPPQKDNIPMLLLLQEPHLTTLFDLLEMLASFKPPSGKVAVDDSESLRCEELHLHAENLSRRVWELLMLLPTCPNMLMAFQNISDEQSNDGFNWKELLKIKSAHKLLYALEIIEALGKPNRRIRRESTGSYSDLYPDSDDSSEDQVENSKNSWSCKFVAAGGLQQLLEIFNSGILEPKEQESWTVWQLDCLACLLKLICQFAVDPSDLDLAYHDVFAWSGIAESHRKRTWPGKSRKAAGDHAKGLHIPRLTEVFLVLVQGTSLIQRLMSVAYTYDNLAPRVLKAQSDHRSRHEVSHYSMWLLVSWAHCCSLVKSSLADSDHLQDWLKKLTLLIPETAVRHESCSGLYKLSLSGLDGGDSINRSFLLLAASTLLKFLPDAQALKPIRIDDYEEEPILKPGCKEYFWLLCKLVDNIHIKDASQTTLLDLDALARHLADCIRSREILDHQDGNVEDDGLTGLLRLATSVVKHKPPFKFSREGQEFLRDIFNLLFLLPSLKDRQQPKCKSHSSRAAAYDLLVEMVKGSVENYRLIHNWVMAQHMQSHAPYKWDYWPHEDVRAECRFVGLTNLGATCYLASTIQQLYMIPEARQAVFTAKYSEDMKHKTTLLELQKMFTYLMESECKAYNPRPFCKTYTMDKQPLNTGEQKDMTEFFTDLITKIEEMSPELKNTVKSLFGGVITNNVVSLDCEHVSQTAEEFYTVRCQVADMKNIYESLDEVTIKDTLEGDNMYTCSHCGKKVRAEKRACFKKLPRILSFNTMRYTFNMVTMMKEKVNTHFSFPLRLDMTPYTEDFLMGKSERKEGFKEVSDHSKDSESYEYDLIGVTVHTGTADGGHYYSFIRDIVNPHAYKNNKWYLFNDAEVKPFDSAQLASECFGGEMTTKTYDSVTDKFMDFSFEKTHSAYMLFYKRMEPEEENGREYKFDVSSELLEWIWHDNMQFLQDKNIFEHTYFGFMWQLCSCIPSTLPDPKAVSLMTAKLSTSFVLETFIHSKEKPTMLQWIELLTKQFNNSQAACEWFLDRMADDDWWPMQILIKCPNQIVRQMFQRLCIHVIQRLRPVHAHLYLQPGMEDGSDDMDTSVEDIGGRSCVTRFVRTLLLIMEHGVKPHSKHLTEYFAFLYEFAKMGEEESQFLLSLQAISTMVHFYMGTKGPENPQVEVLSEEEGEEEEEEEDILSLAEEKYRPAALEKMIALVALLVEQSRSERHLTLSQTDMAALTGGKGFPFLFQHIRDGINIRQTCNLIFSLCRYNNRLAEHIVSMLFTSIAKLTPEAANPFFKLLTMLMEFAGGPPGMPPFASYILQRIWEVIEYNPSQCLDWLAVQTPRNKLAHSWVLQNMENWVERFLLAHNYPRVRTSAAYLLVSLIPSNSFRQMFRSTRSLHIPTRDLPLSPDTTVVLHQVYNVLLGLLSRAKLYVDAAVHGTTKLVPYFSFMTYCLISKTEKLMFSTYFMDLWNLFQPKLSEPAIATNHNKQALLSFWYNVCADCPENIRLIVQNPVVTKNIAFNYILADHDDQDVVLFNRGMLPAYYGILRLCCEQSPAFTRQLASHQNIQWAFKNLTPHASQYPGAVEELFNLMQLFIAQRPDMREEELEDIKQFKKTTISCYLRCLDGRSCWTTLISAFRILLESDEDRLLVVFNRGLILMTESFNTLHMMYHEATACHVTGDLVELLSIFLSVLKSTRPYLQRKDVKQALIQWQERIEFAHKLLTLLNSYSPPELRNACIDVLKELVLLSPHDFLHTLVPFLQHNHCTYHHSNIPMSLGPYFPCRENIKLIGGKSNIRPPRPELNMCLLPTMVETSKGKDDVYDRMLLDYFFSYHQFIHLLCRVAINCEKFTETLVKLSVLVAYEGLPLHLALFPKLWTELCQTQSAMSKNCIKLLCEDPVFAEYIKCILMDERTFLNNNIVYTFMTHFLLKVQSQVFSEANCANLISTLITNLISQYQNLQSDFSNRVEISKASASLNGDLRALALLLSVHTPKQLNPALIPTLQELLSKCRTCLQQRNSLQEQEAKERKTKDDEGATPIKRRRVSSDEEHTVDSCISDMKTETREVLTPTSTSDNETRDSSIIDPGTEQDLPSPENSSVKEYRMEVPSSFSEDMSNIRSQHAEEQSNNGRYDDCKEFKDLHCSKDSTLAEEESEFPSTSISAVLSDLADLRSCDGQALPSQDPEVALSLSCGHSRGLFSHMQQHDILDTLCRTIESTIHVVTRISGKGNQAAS
Method in brief: (§1)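 Global-median-normalised Spectronaut label-free quantities were compared by unpaired t-test, and values are average log2 ratios of fragment over vehicle. Only proteins with ≥2 unique peptides were used. HEK293T lysate (495 µg per sample) was treated in triplicate with fragment at 200 µM or vehicle for 3 h and then with Biotin-Ahx-Ub-VS at 0.5 µM final for 1 h. Labelled DUBs were then NeutrAvidin-enriched, digested with LysC and trypsin, and run by diaPASEF LC-MS/MS.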

USP36 = target: T1, USP36 (UniProt Q9P275)
T1 sequence (whole entry): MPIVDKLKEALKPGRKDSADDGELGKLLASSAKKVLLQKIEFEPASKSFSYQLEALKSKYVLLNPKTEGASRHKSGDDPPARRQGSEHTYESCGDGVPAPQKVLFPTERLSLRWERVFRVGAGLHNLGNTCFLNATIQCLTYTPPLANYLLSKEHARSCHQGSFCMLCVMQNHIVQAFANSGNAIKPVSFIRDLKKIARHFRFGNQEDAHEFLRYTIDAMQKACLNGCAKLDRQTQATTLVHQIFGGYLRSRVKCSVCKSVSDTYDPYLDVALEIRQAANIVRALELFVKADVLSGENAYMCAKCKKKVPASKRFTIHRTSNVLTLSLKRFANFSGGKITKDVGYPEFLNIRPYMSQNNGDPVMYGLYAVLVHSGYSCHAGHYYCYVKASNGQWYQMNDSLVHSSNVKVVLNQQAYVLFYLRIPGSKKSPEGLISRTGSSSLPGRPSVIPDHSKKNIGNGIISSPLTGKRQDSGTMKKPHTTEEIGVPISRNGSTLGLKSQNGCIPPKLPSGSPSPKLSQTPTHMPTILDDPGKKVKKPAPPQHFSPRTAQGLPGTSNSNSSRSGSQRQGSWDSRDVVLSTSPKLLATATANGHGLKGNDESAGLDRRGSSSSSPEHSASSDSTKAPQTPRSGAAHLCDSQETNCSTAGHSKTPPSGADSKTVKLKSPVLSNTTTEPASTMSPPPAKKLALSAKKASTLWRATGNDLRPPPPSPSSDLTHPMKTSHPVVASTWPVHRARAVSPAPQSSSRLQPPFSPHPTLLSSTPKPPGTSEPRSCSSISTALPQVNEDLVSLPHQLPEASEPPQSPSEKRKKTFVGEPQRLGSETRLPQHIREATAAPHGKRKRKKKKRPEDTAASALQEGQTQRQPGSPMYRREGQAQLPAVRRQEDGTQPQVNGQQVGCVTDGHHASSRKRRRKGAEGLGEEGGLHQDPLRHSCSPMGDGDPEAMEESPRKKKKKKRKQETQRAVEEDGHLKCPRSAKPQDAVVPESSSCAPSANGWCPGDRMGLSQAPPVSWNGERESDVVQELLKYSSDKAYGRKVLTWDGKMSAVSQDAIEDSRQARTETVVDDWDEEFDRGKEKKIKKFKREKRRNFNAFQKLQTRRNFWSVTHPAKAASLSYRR
Method in brief: as §1

USP38 = target: T2, USP38 (UniProt Q8NB14)
T2 sequence (whole entry): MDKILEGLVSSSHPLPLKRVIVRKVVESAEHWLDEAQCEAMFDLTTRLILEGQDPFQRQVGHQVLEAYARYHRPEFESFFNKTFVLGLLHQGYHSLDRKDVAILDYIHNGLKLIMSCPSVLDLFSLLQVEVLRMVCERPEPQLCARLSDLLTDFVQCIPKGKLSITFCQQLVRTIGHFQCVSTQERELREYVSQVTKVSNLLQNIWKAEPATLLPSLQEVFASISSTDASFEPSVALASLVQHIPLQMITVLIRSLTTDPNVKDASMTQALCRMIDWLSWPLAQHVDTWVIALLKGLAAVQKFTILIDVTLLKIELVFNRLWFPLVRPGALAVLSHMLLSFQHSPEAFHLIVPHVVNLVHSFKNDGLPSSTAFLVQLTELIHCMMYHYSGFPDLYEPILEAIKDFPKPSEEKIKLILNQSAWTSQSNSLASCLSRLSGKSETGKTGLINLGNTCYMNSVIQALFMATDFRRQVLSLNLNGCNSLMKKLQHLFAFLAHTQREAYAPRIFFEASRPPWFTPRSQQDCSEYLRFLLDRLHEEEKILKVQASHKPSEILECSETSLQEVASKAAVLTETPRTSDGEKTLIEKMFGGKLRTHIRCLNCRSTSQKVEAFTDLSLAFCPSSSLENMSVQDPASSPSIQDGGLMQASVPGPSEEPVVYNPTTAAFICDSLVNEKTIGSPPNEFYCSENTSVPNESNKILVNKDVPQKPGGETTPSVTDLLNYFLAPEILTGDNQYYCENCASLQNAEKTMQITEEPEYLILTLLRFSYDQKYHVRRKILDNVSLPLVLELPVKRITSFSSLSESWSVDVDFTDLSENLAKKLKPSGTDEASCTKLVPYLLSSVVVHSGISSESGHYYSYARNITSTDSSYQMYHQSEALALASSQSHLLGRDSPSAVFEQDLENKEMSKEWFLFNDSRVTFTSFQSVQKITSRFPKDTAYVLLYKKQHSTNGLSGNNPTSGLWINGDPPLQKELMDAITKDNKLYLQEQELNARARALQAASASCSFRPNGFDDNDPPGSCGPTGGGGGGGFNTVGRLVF
Method in brief: as §1

USP39 = target: T3, USP39 (UniProt Q53GS9)
T3 sequence (whole entry): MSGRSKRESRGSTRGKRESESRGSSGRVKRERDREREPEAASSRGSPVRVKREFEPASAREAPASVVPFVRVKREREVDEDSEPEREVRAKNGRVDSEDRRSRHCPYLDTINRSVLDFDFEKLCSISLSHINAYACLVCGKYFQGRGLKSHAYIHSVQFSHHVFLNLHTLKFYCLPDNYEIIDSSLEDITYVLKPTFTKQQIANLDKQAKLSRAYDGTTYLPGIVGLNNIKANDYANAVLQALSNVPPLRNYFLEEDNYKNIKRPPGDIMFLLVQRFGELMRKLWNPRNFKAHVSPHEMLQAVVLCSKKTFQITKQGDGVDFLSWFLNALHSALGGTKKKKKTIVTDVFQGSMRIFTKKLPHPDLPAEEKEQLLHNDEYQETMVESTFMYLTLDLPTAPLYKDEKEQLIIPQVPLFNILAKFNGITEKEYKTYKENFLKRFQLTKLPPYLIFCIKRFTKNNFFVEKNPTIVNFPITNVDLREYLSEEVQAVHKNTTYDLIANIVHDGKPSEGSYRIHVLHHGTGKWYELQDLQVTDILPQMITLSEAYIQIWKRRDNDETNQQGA
Method in brief: as §1

USP4 = target: T4, USP4 (UniProt Q13107)
T4 sequence (whole entry): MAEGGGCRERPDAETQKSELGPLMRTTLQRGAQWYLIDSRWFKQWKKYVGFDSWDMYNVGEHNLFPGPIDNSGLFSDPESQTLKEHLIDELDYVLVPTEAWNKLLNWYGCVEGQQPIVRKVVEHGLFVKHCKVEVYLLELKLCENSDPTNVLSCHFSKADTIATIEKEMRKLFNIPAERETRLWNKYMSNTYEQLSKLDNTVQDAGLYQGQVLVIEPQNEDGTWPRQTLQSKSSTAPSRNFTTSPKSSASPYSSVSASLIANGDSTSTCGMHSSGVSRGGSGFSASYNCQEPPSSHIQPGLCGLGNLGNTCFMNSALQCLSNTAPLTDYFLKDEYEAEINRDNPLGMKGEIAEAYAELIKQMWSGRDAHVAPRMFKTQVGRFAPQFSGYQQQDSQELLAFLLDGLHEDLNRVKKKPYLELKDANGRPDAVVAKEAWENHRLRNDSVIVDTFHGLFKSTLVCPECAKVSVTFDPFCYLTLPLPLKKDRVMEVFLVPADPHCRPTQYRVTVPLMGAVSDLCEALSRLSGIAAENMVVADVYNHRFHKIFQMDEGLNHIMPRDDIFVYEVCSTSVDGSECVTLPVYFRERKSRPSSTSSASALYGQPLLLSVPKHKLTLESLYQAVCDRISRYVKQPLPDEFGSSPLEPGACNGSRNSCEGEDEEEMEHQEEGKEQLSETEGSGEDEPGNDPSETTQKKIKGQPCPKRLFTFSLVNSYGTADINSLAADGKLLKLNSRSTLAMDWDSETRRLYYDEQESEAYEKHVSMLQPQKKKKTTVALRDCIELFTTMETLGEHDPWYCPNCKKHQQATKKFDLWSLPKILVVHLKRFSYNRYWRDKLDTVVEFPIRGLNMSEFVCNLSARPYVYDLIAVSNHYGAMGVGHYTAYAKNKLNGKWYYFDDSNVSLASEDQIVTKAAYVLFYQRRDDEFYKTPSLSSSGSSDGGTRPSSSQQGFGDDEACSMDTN
Method in brief: as §1

Measured: log2 ratio of Biotin-Ahx-Ub-VS probe labelling

CC(=O)Nc1ccc(NC(=O)CCl)cc1
inactive: USP34 -0.128 | USP36 -0.0191 | USP38 0.0936 | USP39 0.432 | USP4 -0.163
